Measured values taken from ChEMBL document CHEMBL3433997, “St. Jude Leishmania screening dataset” (2016).

What was measured:
Type in all cases: functional
[1] = target: Solute carrier family 2, facilitated glucose transporter member 1 (Homo sapiens) (UniProt P11166); assay: ST_JUDE_LEISH: Cytotoxicity at 2uM final concentration against transgenic Leishmania Mexicana promastigotes LmGLUT1 that are glucose transport deficient and complemented with the human glucose transporter GLUT1. Activity is measured by DNA content using SYBR green in vitro
Sequence of Solute carrier family 2, facilitated glucose transporter member 1 (Homo sapiens) (P11166 whole entry): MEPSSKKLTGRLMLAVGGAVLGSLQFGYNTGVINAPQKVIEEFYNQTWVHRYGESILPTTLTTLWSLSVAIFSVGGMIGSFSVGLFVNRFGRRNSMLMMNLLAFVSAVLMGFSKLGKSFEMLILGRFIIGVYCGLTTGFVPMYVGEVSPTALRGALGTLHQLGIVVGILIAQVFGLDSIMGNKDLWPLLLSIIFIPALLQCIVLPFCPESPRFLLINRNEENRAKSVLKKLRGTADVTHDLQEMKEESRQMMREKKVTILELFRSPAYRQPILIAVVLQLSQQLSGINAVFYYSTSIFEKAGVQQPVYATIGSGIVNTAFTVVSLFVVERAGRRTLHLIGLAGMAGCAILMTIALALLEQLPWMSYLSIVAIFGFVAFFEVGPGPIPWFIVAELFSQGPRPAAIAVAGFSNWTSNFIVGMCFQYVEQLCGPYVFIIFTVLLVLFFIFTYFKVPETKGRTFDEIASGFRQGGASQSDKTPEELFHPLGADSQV

[2] = target: Hexose transporter 1 (Plasmodium falciparum) (UniProt O97467); assay: ST_JUDE_LEISH: Cytotoxicity at 2uM final concentration against transgenic Leishmania Mexicana promastigotes LmPfHT that are glucose transport deficient and complemented with the Plasmodium falciparum hexose transporter. Activity is measured by DNA content using SYBR green in vitro
[3] = target: Glucose transporter (Leishmania mexicana) (UniProt O61059); assay: ST_JUDE_LEISH: Cytotoxicity at 2uM final concentration against transgenic Leishmania Mexicana promastigotes LmGT2 that are glucose transport deficient and complemented with the L. Mexicana glucose transporter 2. Activity is measured by DNA content using SYBR green in vitro

Row | Structure (SMILES) | inhibition [1] | inhibition [2] | inhibition [3]
1 | CCN(C(=O)c1ccc(NC(=O)c2cccs2)cc1)c1nc2c(C)cccc2s1 | 1.43% | 4.28% | 2.9%
2 | Cc1cccc2nc(-c3ccc(-c4cccc(CN5CCN(c6ccncc6)CC5)c4)s3)[nH]c12 | 4.03% | 2.05% | 0.33%
3 | Cn1ncc2c3c(CCN4CCC(NCc5ccc6c(c5)NC(=O)CO6)CC4)c(Cl)cnc3ccc21 | 1.41% | 2.09% | -0.28%
4 | c1ccc(CN2CCC(NCc3ccccc3-c3cccc(CNCc4ccc5c(c4)OCO5)c3)CC2)cc1 | -2.53% | -0.36% | 0.7%
5 | COc1ccc2nccc([C@@H](O)CN3CCC(NC(=O)C(c4ccsc4)N4CCN(c5ccccc5)CC4)CC3)c2c1 (stereo partly specified) | 4.17% | 3.07% | 1.54%
6 | CN(C)CCNCc1cccc(-c2cccc(-c3nc4ccccc4[nH]3)c2)c1 | 2.56% | 2.66% | 1.85%
7 | CCOc1cc(C(=O)NCc2ccc(Cl)c(Cl)c2)ccc1-c1nc2cc(Cl)ccc2[nH]1 | -0.85% | 2.33% | 7.21%
8 | O=C(Nc1ccc(F)c(C(F)(F)F)c1)N[C@H]1CCN(CCCCCNC(=O)C2CC2c2ccc(Cl)c(Cl)c2)C1 (stereo partly specified) | -0.22% | -0.44% | -2.52%
9 | Clc1ccccc1C=NN=c1cc[nH]c2ccccc12 | 3.99% | 5.58% | 5.41%
10 | COc1ccc2nccc([C@@H](O)CN3CCC(NCCOc4ccc(F)cc4Cl)CC3)c2c1 | 9.75% | 11.6% | 4.96%
11 | Cc1ccoc1C(=O)Nc1cccc(-c2cccc(-c3nc4cccc(C)c4[nH]3)c2)c1 | 7.85% | 5.09% | 4.05%
12 | COc1ccc(Nc2nc(=Nc3ccccc3)nc(NN=Cc3cc(Cl)ccc3O)[nH]2)cc1 | 1.37% | 2.04% | 1.08%
